# Measurements from the supplement of paper PMC12282887.
# ± gives the standard deviation of the averaged measurements.
# Experiments:
# Assay in all cases: promoter activity interaction Z-score (Lux/OD deviation from empty-vector control); higher = stronger promoter induction by the compound
# [1] = tested on: E. coli BW25113 acrABp lux reporter
# How it was run: (§1)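 Every compound was given at four 1:2 dilutions, in biological duplicates, to E. coli BW25113 carrying low-copy luxCDABE promoter reporters in wild-type or single-gene deletion backgrounds. Growth in 40 µl LB Lennox in 384-well plates at 37°C was followed by OD600 and luminescence readings every 30 min for 12 h, integrated over 0–8 h for wild type and 1–9 h for deletion strains, with wells below 10% of the median growth value excluded. Scores are Z-transformed residuals of growth-normalised luminescence fitted against a control.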
# [2] = tested on: E. coli BW25113 marRABp lux reporter
# How it was run: as §1
# [3] = tested on: E. coli BW25113 micFp lux reporter
# How it was run: as §1
# [4] = tested on: E. coli BW25113 ompFp lux reporter
# How it was run: as §1
# [5] = tested on: E. coli BW25113 robp lux reporter
# How it was run: as §1
# [6] = tested on: E. coli BW25113 soxSp lux reporter
# How it was run: as §1
# [7] = tested on: E. coli BW25113 tolCp lux reporter
# How it was run: as §1
# [8] = 0.12 µg/ml, genetic background: wild type
# [9] = 0.12 µg/ml, genetic background: ΔmarA
# [10] = 0.12 µg/ml, genetic background: Δrob
# [11] = 0.12 µg/ml, genetic background: ΔsoxS
# [12] = 0.24 µg/ml, genetic background: wild type
# [13] = 0.24 µg/ml, genetic background: ΔmarA
# [14] = 0.24 µg/ml, genetic background: Δrob
# [15] = 0.24 µg/ml, genetic background: ΔsoxS
# [16] = 0.48 µg/ml, genetic background: wild type
# [17] = 0.48 µg/ml, genetic background: ΔmarA
# [18] = 0.48 µg/ml, genetic background: Δrob
# [19] = 0.48 µg/ml, genetic background: ΔsoxS
# [20] = 1 µg/ml, genetic background: wild type
# [21] = 1 µg/ml, genetic background: ΔmarA
# [22] = 1 µg/ml, genetic background: ΔsoxS
smiles,measurement,setting,value
O=C(N[C@H](CO)[C@H](O)c1ccc([N+](=O)[O-])cc1)C(Cl)Cl [Chloramphenicol],promoter activity interaction Z-score,[1]; [8],0.22 ± 0.098
same,promoter activity interaction Z-score,[1]; [9],-0.0897 ± 1
same,promoter activity interaction Z-score,[1]; [10],0.368 ± 0.066
same,promoter activity interaction Z-score,[1]; [11],0.272 ± 0.11
same,promoter activity interaction Z-score,[1]; [12],0.636 ± 0.41
same,promoter activity interaction Z-score,[1]; [13],-0.23 ± 0.65
same,promoter activity interaction Z-score,[1]; [14],0.312 ± 0.071
same,promoter activity interaction Z-score,[1]; [15],0.433 ± 0.24
same,promoter activity interaction Z-score,[1]; [16],1.1 ± 0.056
same,promoter activity interaction Z-score,[1]; [17],-0.541 ± 0.59
same,promoter activity interaction Z-score,[1]; [18],0.7917 ± 0.0062
same,promoter activity interaction Z-score,[1]; [19],1.11 ± 0.52
same,promoter activity interaction Z-score,[1]; [20],1.46 ± 0.021
same,promoter activity interaction Z-score,[1]; [21],-1.09 ± 0.82
same,promoter activity interaction Z-score,[1]; [22],0.0905
same,promoter activity interaction Z-score,[2]; [8],0.131 ± 0.36
same,promoter activity interaction Z-score,[2]; [9],0.172 ± 0.061
same,promoter activity interaction Z-score,[2]; [10],0.31 ± 0.053
same,promoter activity interaction Z-score,[2]; [11],0.215 ± 0.0078
same,promoter activity interaction Z-score,[2]; [12],0.735 ± 0.19
same,promoter activity interaction Z-score,[2]; [13],0.695 ± 0.4
same,promoter activity interaction Z-score,[2]; [14],0.342 ± 0.21
same,promoter activity interaction Z-score,[2]; [15],0.497 ± 0.14
same,promoter activity interaction Z-score,[2]; [16],1.43 ± 0.31
same,promoter activity interaction Z-score,[2]; [17],1.26 ± 0.45
same,promoter activity interaction Z-score,[2]; [18],0.873 ± 0.55
same,promoter activity interaction Z-score,[2]; [19],1.19 ± 0.34
same,promoter activity interaction Z-score,[2]; [20],0.553 ± 0.19
same,promoter activity interaction Z-score,[2]; [21],-0.609 ± 0.26
same,promoter activity interaction Z-score,[2]; [22],1.31 ± 0.5
same,promoter activity interaction Z-score,[3]; [8],-0.122 ± 0.054
same,promoter activity interaction Z-score,[3]; [9],-0.0498 ± 0.071
same,promoter activity interaction Z-score,[3]; [10],-0.238 ± 0.013
same,promoter activity interaction Z-score,[3]; [11],0.0558 ± 0.064
same,promoter activity interaction Z-score,[3]; [12],0.0837 ± 0.14
same,promoter activity interaction Z-score,[3]; [13],-0.057 ± 0.033
same,promoter activity interaction Z-score,[3]; [14],-0.128 ± 0.036
same,promoter activity interaction Z-score,[3]; [15],-0.0814 ± 0.0056
same,promoter activity interaction Z-score,[3]; [16],-0.548 ± 0.11
same,promoter activity interaction Z-score,[3]; [17],-0.166 ± 0.013
same,promoter activity interaction Z-score,[3]; [18],0.103 ± 0.18
same,promoter activity interaction Z-score,[3]; [19],0.183 ± 0.15
same,promoter activity interaction Z-score,[3]; [20],-1.17 ± 0.016
same,promoter activity interaction Z-score,[3]; [21],-0.119 ± 0.29
same,promoter activity interaction Z-score,[3]; [22],-0.534
same,promoter activity interaction Z-score,[4]; [8],0.809 ± 0.57
same,promoter activity interaction Z-score,[4]; [9],0.473 ± 0.32
same,promoter activity interaction Z-score,[4]; [10],0.576 ± 0.47
same,promoter activity interaction Z-score,[4]; [11],1.1 ± 0.088
same,promoter activity interaction Z-score,[4]; [12],1.81 ± 0.86
same,promoter activity interaction Z-score,[4]; [13],1.78 ± 0.49
same,promoter activity interaction Z-score,[4]; [14],1.2 ± 0.46
same,promoter activity interaction Z-score,[4]; [15],1.55 ± 0.91
same,promoter activity interaction Z-score,[4]; [16],0.1844 ± 0.0012
same,promoter activity interaction Z-score,[4]; [17],1.34 ± 0.83
same,promoter activity interaction Z-score,[4]; [18],0.797 ± 0.094
same,promoter activity interaction Z-score,[4]; [19],1.6 ± 0.38
same,promoter activity interaction Z-score,[4]; [20],-1.42 ± 0.36
same,promoter activity interaction Z-score,[4]; [21],-1.37 ± 0.11
same,promoter activity interaction Z-score,[4]; [22],-0.525
same,promoter activity interaction Z-score,[5]; [8],-0.00573 ± 0.3
same,promoter activity interaction Z-score,[5]; [9],-0.626 ± 0.41
same,promoter activity interaction Z-score,[5]; [10],-0.328 ± 0.36
same,promoter activity interaction Z-score,[5]; [11],0.732 ± 0.14
same,promoter activity interaction Z-score,[5]; [12],-0.692 ± 0.34
same,promoter activity interaction Z-score,[5]; [13],-0.0133 ± 0.15
same,promoter activity interaction Z-score,[5]; [14],-0.61 ± 0.2
same,promoter activity interaction Z-score,[5]; [15],-0.218 ± 0.31
same,promoter activity interaction Z-score,[5]; [16],-1.41 ± 0.4
same,promoter activity interaction Z-score,[5]; [17],-0.957 ± 0.41
same,promoter activity interaction Z-score,[5]; [18],-1.44 ± 0.12
same,promoter activity interaction Z-score,[5]; [19],-1.17 ± 0.88
same,promoter activity interaction Z-score,[5]; [20],-2.19 ± 0.21
same,promoter activity interaction Z-score,[5]; [21],-1.15 ± 0.94
same,promoter activity interaction Z-score,[6]; [8],-0.0492 ± 0.039
same,promoter activity interaction Z-score,[6]; [9],0.159 ± 0.13
same,promoter activity interaction Z-score,[6]; [10],0.217 ± 0.045
same,promoter activity interaction Z-score,[6]; [11],0.238 ± 0.14
same,promoter activity interaction Z-score,[6]; [12],0.299 ± 0.018
same,promoter activity interaction Z-score,[6]; [13],0.529 ± 0.11
same,promoter activity interaction Z-score,[6]; [14],0.189 ± 0.096
same,promoter activity interaction Z-score,[6]; [15],0.422 ± 0.29
same,promoter activity interaction Z-score,[6]; [16],0.645 ± 0.3
same,promoter activity interaction Z-score,[6]; [17],0.914 ± 0.026
same,promoter activity interaction Z-score,[6]; [18],0.721 ± 0.017
same,promoter activity interaction Z-score,[6]; [19],1.45 ± 1.5
same,promoter activity interaction Z-score,[6]; [20],1.67 ± 0.091
same,promoter activity interaction Z-score,[6]; [21],2.38 ± 0.034
same,promoter activity interaction Z-score,[6]; [22],1.71 ± 1.7
same,promoter activity interaction Z-score,[7]; [8],0.142 ± 1.1
same,promoter activity interaction Z-score,[7]; [9],-0.0323 ± 0.44
same,promoter activity interaction Z-score,[7]; [10],0.149 ± 0.77
same,promoter activity interaction Z-score,[7]; [11],-0.831 ± 0.55
same,promoter activity interaction Z-score,[7]; [12],0.339 ± 0.15
same,promoter activity interaction Z-score,[7]; [13],0.367 ± 0.84
same,promoter activity interaction Z-score,[7]; [14],-0.202 ± 1.4
same,promoter activity interaction Z-score,[7]; [15],0.0632 ± 1
same,promoter activity interaction Z-score,[7]; [16],0.356 ± 1.2
same,promoter activity interaction Z-score,[7]; [17],0.168 ± 0.82
same,promoter activity interaction Z-score,[7]; [18],-0.0545 ± 0.19
same,promoter activity interaction Z-score,[7]; [19],2.03 ± 0.53
same,promoter activity interaction Z-score,[7]; [20],-0.0529 ± 0.35
same,promoter activity interaction Z-score,[7]; [21],-0.256 ± 0.82
same,promoter activity interaction Z-score,[7]; [22],1.66 ± 0.93
